An excerpt weighted towards active compounds, which were near 19% of everything screened.
HT1080NT lethal = kills 2HG-producing HT-1080-NT fibrosarcoma cells. 360,000 compounds, 1.6% hits. AID 686970. Potency, µM (titrated, usually from 46.1 µM), hits mostly cytotoxic. HT-1080-NT fibrosarcoma viability, CellTiter-Glo ATP luminescence, 48 h;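 also: NT is the 2HG producing partner of a matched IDH1 knockdown line; nearly all actives have a fitted effect of over 55% in size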
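Luminescent CellTiter-Glo readout after 48 hours of compound exposure at 37 degrees C defined viability of HT-1080-NT cells. Activity was normalized to DMSO wells and cell-free media wells; concentration-response curves were fitted and assigned curve classes.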
TDP1 cell noCPT = qHTS for Inhibitors of human tyrosyl-DNA phosphodiesterase 1 (TDP1): qHTS in cells in absence of CPT; DT40 Tdp1-/- hTDP1 cells, no CPT, ATP luminescence, 48 h; Potency, µM (doses to about 46.2 µM), hits mostly inhibitors; 420,000 compounds, 15% hits; also: nearly all actives have a fitted effect of over 55% in size
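Growth of hTDP1-complemented DT40 Tdp1-knockout cells is measured by ATP luminescence after at least 48 hr compound exposure at 37 °C, with DMSO substituting for the 20 nM CPT used in the parallel screen.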
HT1080 IDH1KD tx = toxicity to HT-1080 IDH1 knockdown cells (counter line) | HT-1080 IDH1 knockdown viability, ATP luminescence, 48 h | Potency, µM (titrated, usually from 46.1 µM), hits mostly cytotoxic | 360,000 compounds, 2% hits | AID 686971
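Using the IDH1-knockdown HT-1080 line run in the same batch and compound series as the NT line, viability after 48 h at 37 °C was determined by CellTiter-Glo luminescence and expressed as % activity.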
IL1B secr inh = inflammasome signaling inhibition, IL-1 beta readout; THP-1 LPS/ATP IL-1B secretion, AlphaLISA, 16 h; active compounds read low; activity change, % at 57.5 µM; 360,000 compounds, 4.7% hits; in the data active = activity change below about -50%; inconclusive = mostly about -30% to -49%
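Secreted IL-1B measured by AlphaLISA bead assay after 16 h compound exposure of THP-1 cells; compounds (final up to 57.5 uM) added 1 h before LPS (250 ng/mL) and ATP (1.25 mM) stimulation; lower signal means less secretion.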
DT40 TDP1 CPT = DT40-hTDP1 cell growth loss with CPT. chicken DT40 Tdp1-/-;hTDP1 cells + 20 nM CPT, ATP luminescence, 48 h. Potency, µM (titrated, usually from 46.2 µM), most hits filed as inhibitors. 420,000 compounds, 12% hits. AID 686979; also: nearly all actives have a fitted effect of over 55% in size
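Chicken DT40 Tdp1-/- cells stably complemented with human TDP1 were seeded at 400 cells/well in medium containing 20 nM camptothecin, exposed to pin-transferred compounds, and grown at 37 °C for at least 48 hr. Viability was read as ATP luminescence.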
Hits are given with their value; i = inactive; ? = inconclusive; nt = not tested or not shown. Unless noted, calls follow the shape of the dose curve; as a rule, active = well fitted curve in the direction sought with a large enough effect; inconclusive = small, poorly fitted or top-dose-only effect, or another doubt; inactive = no such curve, though single readings can be large; an effect the other way counts as inactive or inconclusive.

SMILES | HT1080NT lethal | TDP1 cell noCPT | HT1080 IDH1KD tx | IL1B secr inh | DT40 TDP1 CPT
Cc1ccc(/C=C(\C#N)c2nc(-c3cc4c(ccc5ccccc54)oc3=O)cs2)cc1 | nt | i | nt | nt | i
CCOC(=O)C1CCN(C(=O)Cn2c(=O)cc(C)c3c(C)nn(C)c32)CC1 | nt | 18.4µM | nt | nt | 25.9µM
COc1cccc(CNC(=O)c2ccc(Cn3c(SCc4ccccc4)nc4cccnc43)cc2)c1 | nt | ? | nt | nt | 8.2µM
CCCCOc1ccc(C(=O)NCC(c2ccc(Cl)cc2)N2CCOCC2)cc1 (stereo unspecified) | nt | 21µM | nt | nt | 15µM
O=C(NCCc1ccccc1)C1CCN(C(=O)N2CCOc3ccccc32)CC1 | i | ? | i | i | i
CCOc1ccccc1NC(=O)C1CCCN(S(=O)(=O)c2ccc3c(c2)C(C)(C)C(=O)N3C)C1 (stereo unspecified) | i | ? | i | i | 18µM
CC(=O)c1ccc(OCc2cc(C(=O)N3CC[C@@H]4CCCC[C@H]4C3)no2)cc1 | i | 16µM | i | -81 | ?
COc1ccc2c(c1)CCc1cnc(-n3ncc(C(=O)N4CCN(CCO)CC4)c3C3CC3)nc1-2 | nt | i | nt | nt | i
CCOC(=O)c1cnc(SCc2nc(N)nc(Nc3ccc(C)cc3)n2)nc1N | ? | ? | ? | -52 | 21µM
Cc1cc(C)cc(Cn2c3ccc(NC(=O)NCc4ccccc4)cc3c(=O)n2C)c1 | i | ? | i | i | ?
COc1cccc2cc(-c3csc(CCn4nc(C)cc4C)n3)c(=O)oc12 | i | 23µM | i | i | ?
O=C(NCCc1ccccc1)C1CCCN1C(=O)Nc1ccccc1 (stereo unspecified) | i | i | i | i | i
COc1ccc(-n2nnnc2-c2ccccc2)cc1 | 5.6µM | 2.9µM | ? | i | 3.7µM
Cc1sc(NC(=O)C2=COCCO2)nc1-c1ccc(Cl)cc1 | i | 21µM | i | i | ?
O=C(NCC1OCCc2ccccc21)c1cc(COc2ccc(F)cc2Cl)on1 (stereo unspecified) | i | ? | i | i | i
Clc1ccc(CNC2CCN(Cc3ccccc3)CC2)cc1 | i | ? | ? | i | i
Cc1cccc(C)c1-n1nnnc1C(c1ccnc2ccccc12)N(CCN(C)C)Cc1ccccc1 (stereo unspecified) | 20.6µM | ? | 20.6µM | ? | ?
COc1ccc(NS(=O)(=O)c2ccc(OCC(=O)N3CCOCC3)cc2)cc1 | i | ? | i | i | i
Cc1c(NC(=S)SCc2ccccc2)c(=O)n(-c2ccccc2)n1C | i | 23µM | i | i | i
CO/N=C/c1ccc(N2CCN(C(=O)c3ccc(C)cc3)CC2)c([N+](=O)[O-])c1 | i | 14.6µM | i | i | 18.4µM
COC(=O)[C@]12CCCCC=C1N(Cc1cccc3ccccc13)C(=O)[C@H](CC(=O)NCCCCc1ccccc1)C2 | ? | 16µM | i | -64 | ?
O=C(c1nc2ccc(Cl)cn2c1CN1CCC[C@H]1CO)N1CCCCCCC1 | i | i | i | i | i
CC(C)CC1C(=O)N(Cc2cn(CCC3OCCO3)nn2)CCS(=O)(=O)N1Cc1ccc(-c2ccncc2)cc1 (stereo unspecified) | i | 23.1µM | i | i | ?
O=S(=O)(NCCS(=O)(=O)N1CCN(c2ccccc2)CC1)c1ccccc1 | i | ? | i | i | i
COc1ccc(CCn2c(=N)c(C(=O)NCc3ccco3)cc3c(=O)n4ccccc4nc32)cc1 | ? | 23µM | 13µM | -54 | ?
SMILES | HT1080NT lethal | TDP1 cell noCPT | HT1080 IDH1KD tx | IL1B secr inh | DT40 TDP1 CPT
CC(=O)N1c2ccccc2N=C(c2ccc(C(F)(F)F)cc2)C1C(=O)NC(C)C (stereo unspecified) | i | 23µM | i | i | 21µM
C/C(=C\C(=S)Nc1ccccc1)Nc1ccccc1 | i | 16µM | i | i | 15µM
CNc1ncnc2c1ncn2[C@H]1CN(CCOC)C[C@@H](CO)O1 | i | ? | i | i | i
COc1ccc(CN([C@H](C)CO)S(=O)(=O)N(Cc2ccccc2)[C@H](CO)C(C)C)cc1 | i | 16µM | i | i | 35µM
CCCCc1ccc(Nc2cc(C)nc(-n3nc(C)cc3C)n2)cc1 | nt | 5.2µM | nt | nt | 4.6µM
O=C(Nc1ccc(Cl)cn1)C1CCCN1S(=O)(=O)c1ccccc1 (stereo unspecified) | i | 12µM | i | i | 21µM
COc1cc(SC)ccc1C(=O)NCc1ccc(C)cc1 | i | ? | ? | i | 16µM
Cc1ccc(C(=O)Nc2cccc(NC(=O)c3ccc(C)c([N+](=O)[O-])c3)n2)cc1[N+](=O)[O-] | i | 16µM | i | i | ?
CCCn1cnc2c(Sc3c([N+](=O)[O-])ncn3C)nc(N)nc21 | i | ? | i | -54.0 | i
COc1ccc2c(c1)cc1c(=O)n(CC(=O)NC(C)CCc3ccccc3)nc(C)n12 (stereo unspecified) | i | i | i | i | i
O=C(O)c1cc(S(=O)(=O)Nc2ccc3cn[nH]c3c2)ccc1Cl | i | i | i | i | i
COc1ccccc1-c1cc(NC(C)=O)c2ncc(-c3ccc(S(C)(=O)=O)cc3)n2c1 | i | ? | i | i | ?
COc1ccc(C(NC(=O)C(C)C)c2c(O)ccc3ccccc23)cc1 (stereo unspecified) | ? | ? | ? | i | ?
COCCNC(=O)CN(C(=O)CCC(=O)Nc1ccccn1)c1ccc(C)c(C)c1 | i | i | i | i | i
CC1=C(C(=O)N2CCCCCC2)CC(CC(=O)NCC2CCCCC2)C(=O)N1Cc1ccc(F)cc1 (stereo unspecified) | i | ? | i | i | 23µM
O=C(NC(Nc1cc(C(F)(F)F)ccc1Cl)C(=O)c1ccccc1)c1ccccc1 (stereo unspecified) | i | 21µM | i | i | ?
COCC(C)NC(=O)NC1(C(F)(F)F)Oc2ccc(Cl)cc2O1 (stereo unspecified) | i | 13µM | ? | i | 13µM
CCc1nnc(NC(=O)CSc2nnc(C)c(=O)n2N)s1 | i | i | i | i | i
CC(C)CCNC(=O)C1CCC(=O)N1CCc1ccccc1 (stereo unspecified) | i | i | i | i | i
CNc1ccc(OC)cc1-n1cnc(-c2ccc([N+](=O)[O-])cc2)c1 | i | i | i | i | i
CSc1ccc(CNC(=O)C2CCN(c3nnc(-n4cccc4CNc4ccc(C)cc4)s3)CC2)cc1 | nt | 16µM | nt | nt | ?
O=C(CN1C2=NCCN2c2ccccc21)c1ccc2c(c1)OCO2 | i | ? | ? | -81 | ?
N#C/C(=C\c1cn(Cc2ccc(F)cc2)c2ccccc12)C(=O)NCc1ccco1 | ? | ? | ? | i | 18µM
Fc1ccc(-c2ccnc3nc(N4CCN(c5ccccc5)CC4)nn23)cc1 | i | i | i | i | i
Cc1cc(C(=O)COC(=O)c2cccnc2Cl)c(C)n1CC1CCCO1 (stereo unspecified) | i | ? | i | i | 23µM
O=C(Nc1ccc(Cl)c(C(F)(F)F)c1)[C@@H]1CC=C[C@@H]2CCN(C3CC3)C(=O)[C@@H]21 | i | ? | i | i | ?
Cc1nc2ccc(NC(=O)Cc3ccc(Br)cc3)cc2s1 | ? | i | i | i | i

Screening data: PubChem, National Center for Advancing Translational Sciences (NCATS)
